# ± gives the standard deviation.
# T1: HaloTag-ATRX ADD domain (163-292)
# T1 chain: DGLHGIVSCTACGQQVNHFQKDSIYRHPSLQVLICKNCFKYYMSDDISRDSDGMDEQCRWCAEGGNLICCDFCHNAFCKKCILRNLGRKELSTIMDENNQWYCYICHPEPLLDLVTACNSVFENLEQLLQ
# Experiments:
# Test in all cases: peptide microarray binding signal (635 nm), min-max normalized on array (fraction of array maximum); higher = stronger binding
# Settings in all cases: peptide region: H3 5-17
# [1] = target: T1, HaloTag-ATRX ADD domain (163-292)
# How it was run: (§1)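 For each library, binding signal was taken as the triplicate-spot mean intensity and then min-max scaled. Spots of histone 13-mer peptide–cellulose conjugates on nitrocellulose, printed in triplicate with a Cy3 tracer, were probed for 1 h at 4°C with either biotin-labelled HaloTag reader fusions (10 nM to 1 μM) and streptavidin-Alexa Fluor 647 or rabbit histone antibodies (1:10,000 to 1:2,000) and anti-rabbit Alexa 647. Readout at 635 nm came from an Axon GenePix 4000B.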
# [2] = target: HaloTag-ING2 PHD (mouse Ing2 200-280)
# How it was run: as §1
# [3] = target: anti-H3K4me3 antibody ab8580
# How it was run: as §1
# [4] = target: anti-H3K9me3 antibody ab8898
# How it was run: as §1
# [5] = peptide modifications: H3R8me1 H3K9me3, binder concentration: 1:2,000 dilution
# [6] = peptide modifications: H3R8me1 H3K9me3, binder concentration: 1:10,000 dilution
# [7] = peptide modifications: H3R8me1 H3S10ph, binder concentration: 1:2,000 dilution
# [8] = peptide modifications: H3R8me1 H3S10ph, binder concentration: 1:10,000 dilution
# [9] = peptide modifications: H3R8me1 H3T11ph, binder concentration: 1:2,000 dilution
# [10] = peptide modifications: H3R8me1 H3T11ph, binder concentration: 1:10,000 dilution
# [11] = peptide modifications: H3R8me2a H3K9ac, binder concentration: 1:2,000 dilution
# [12] = peptide modifications: H3R8me2a H3K9ac, binder concentration: 1:10,000 dilution
# [13] = peptide modifications: H3R8me2a H3K9me1, binder concentration: 1:2,000 dilution
# [14] = peptide modifications: H3R8me2a H3K9me1, binder concentration: 1:10,000 dilution
# [15] = peptide modifications: H3R8me2a H3K9me2, binder concentration: 1:2,000 dilution
# [16] = peptide modifications: H3R8me2a H3K9me2, binder concentration: 1:10,000 dilution
# [17] = peptide modifications: H3R8me2a H3K9me3, binder concentration: 1:2,000 dilution
# [18] = peptide modifications: H3R8me2a H3K9me3, binder concentration: 1:10,000 dilution
# [19] = peptide modifications: H3R8me2a H3S10ph, binder concentration: 1:2,000 dilution
# [20] = peptide modifications: H3R8me2a H3S10ph, binder concentration: 1:10,000 dilution
# [21] = peptide modifications: H3R8me2a H3T11ph, binder concentration: 1:2,000 dilution
# [22] = peptide modifications: H3R8me2a H3T11ph, binder concentration: 1:10,000 dilution
# [23] = peptide modifications: H3R8me2a, binder concentration: 1:2,000 dilution
# [24] = peptide modifications: H3R8me2a, binder concentration: 1:10,000 dilution
binder,measurement,setting,value
QTARKSTGGKAPR [H3 5-17 Q T A Rme Kme3 S T G G K A P R],peptide microarray binding signal,"[1]; peptide modifications: H3R8me1 H3K9me3, binder concentration: 50 nM",0.00652 ± 0.00076
same,peptide microarray binding signal,"[1]; peptide modifications: H3R8me1 H3K9me3, binder concentration: 500 nM",0.0104 ± 0.0013
same,peptide microarray binding signal,"[2]; peptide modifications: H3R8me1 H3K9me3, binder concentration: 10 nM",0.0116 ± 0.00032
same,peptide microarray binding signal,"[2]; peptide modifications: H3R8me1 H3K9me3, binder concentration: 100 nM",0.0168 ± 0.002
same,peptide microarray binding signal,[3]; [5],0.0438 ± 0.013
same,peptide microarray binding signal,[3]; [6],0.0394 ± 0.0046
same,peptide microarray binding signal,[4]; [5],0.185 ± 0.023
same,peptide microarray binding signal,[4]; [6],0.243 ± 0.0063
QTARKSTGGKAPR [H3 5-17 Q T A Rme K Sph T G G K A P R],peptide microarray binding signal,"[1]; peptide modifications: H3R8me1 H3S10ph, binder concentration: 50 nM",0.0079 ± 0.00028
same,peptide microarray binding signal,"[1]; peptide modifications: H3R8me1 H3S10ph, binder concentration: 500 nM",0.0149 ± 0.003
same,peptide microarray binding signal,"[2]; peptide modifications: H3R8me1 H3S10ph, binder concentration: 10 nM",0.0175 ± 0.0014
same,peptide microarray binding signal,"[2]; peptide modifications: H3R8me1 H3S10ph, binder concentration: 100 nM",0.0298 ± 0.002
same,peptide microarray binding signal,[3]; [7],0.00208 ± 0.00022
same,peptide microarray binding signal,[3]; [8],0.00217 ± 0.00011
same,peptide microarray binding signal,[4]; [7],0.00359 ± 0.00056
same,peptide microarray binding signal,[4]; [8],0.00306
QTARKSTGGKAPR [H3 5-17 Q T A Rme K S Tph G G K A P R],peptide microarray binding signal,"[1]; peptide modifications: H3R8me1 H3T11ph, binder concentration: 50 nM",0.00818 ± 0.0006
same,peptide microarray binding signal,"[1]; peptide modifications: H3R8me1 H3T11ph, binder concentration: 500 nM",0.017 ± 0.0013
same,peptide microarray binding signal,"[2]; peptide modifications: H3R8me1 H3T11ph, binder concentration: 10 nM",0.0191 ± 0.0015
same,peptide microarray binding signal,"[2]; peptide modifications: H3R8me1 H3T11ph, binder concentration: 100 nM",0.042 ± 0.0045
same,peptide microarray binding signal,[3]; [9],0.00244 ± 0.00022
same,peptide microarray binding signal,[3]; [10],0.00428 ± 0.00027
same,peptide microarray binding signal,[4]; [9],0.0103 ± 0.012
same,peptide microarray binding signal,[4]; [10],0.012 ± 0.01
QTARKSTGGKAPR [H3 5-17 Q T A Rme2a Kac S T G G K A P R],peptide microarray binding signal,"[1]; peptide modifications: H3R8me2a H3K9ac, binder concentration: 50 nM",0.00423 ± 6.5e-05
same,peptide microarray binding signal,"[1]; peptide modifications: H3R8me2a H3K9ac, binder concentration: 500 nM",0.003 ± 4.1e-05
same,peptide microarray binding signal,"[2]; peptide modifications: H3R8me2a H3K9ac, binder concentration: 10 nM",0.00651
same,peptide microarray binding signal,"[2]; peptide modifications: H3R8me2a H3K9ac, binder concentration: 100 nM",0.00765 ± 0.00019
same,peptide microarray binding signal,[3]; [11],0.00208 ± 6e-05
same,peptide microarray binding signal,[3]; [12],0.00217 ± 5.2e-05
same,peptide microarray binding signal,[4]; [11],0.00403 ± 0.00054
same,peptide microarray binding signal,[4]; [12],0.00427 ± 9.8e-05
QTARKSTGGKAPR [H3 5-17 Q T A Rme2a Kme S T G G K A P R],peptide microarray binding signal,"[1]; peptide modifications: H3R8me2a H3K9me1, binder concentration: 50 nM",0.0102 ± 0.00047
same,peptide microarray binding signal,"[1]; peptide modifications: H3R8me2a H3K9me1, binder concentration: 500 nM",0.0208 ± 0.00058
same,peptide microarray binding signal,"[2]; peptide modifications: H3R8me2a H3K9me1, binder concentration: 10 nM",0.0329 ± 0.0037
same,peptide microarray binding signal,"[2]; peptide modifications: H3R8me2a H3K9me1, binder concentration: 100 nM",0.0496 ± 0.0052
same,peptide microarray binding signal,[3]; [13],0.0224 ± 0.003
same,peptide microarray binding signal,[3]; [14],0.0247 ± 0.0017
same,peptide microarray binding signal,[4]; [13],0.0228 ± 0.0036
same,peptide microarray binding signal,[4]; [14],0.0159 ± 0.0016
QTARKSTGGKAPR [H3 5-17 Q T A Rme2a Kme2 S T G G K A P R],peptide microarray binding signal,"[1]; peptide modifications: H3R8me2a H3K9me2, binder concentration: 50 nM",0.007555 ± 2.4e-05
same,peptide microarray binding signal,"[1]; peptide modifications: H3R8me2a H3K9me2, binder concentration: 500 nM",0.0185 ± 0.0016
same,peptide microarray binding signal,"[2]; peptide modifications: H3R8me2a H3K9me2, binder concentration: 10 nM",0.0456 ± 0.0053
same,peptide microarray binding signal,"[2]; peptide modifications: H3R8me2a H3K9me2, binder concentration: 100 nM",0.0526 ± 0.0031
same,peptide microarray binding signal,[3]; [15],0.032 ± 0.0036
same,peptide microarray binding signal,[3]; [16],0.0252 ± 0.0039
same,peptide microarray binding signal,[4]; [15],0.185 ± 0.023
same,peptide microarray binding signal,[4]; [16],0.104 ± 0.0059
QTARKSTGGKAPR [H3 5-17 Q T A Rme2a Kme3 S T G G K A P R],peptide microarray binding signal,"[1]; peptide modifications: H3R8me2a H3K9me3, binder concentration: 50 nM",0.00527 ± 0.0012
same,peptide microarray binding signal,"[1]; peptide modifications: H3R8me2a H3K9me3, binder concentration: 500 nM",0.0107 ± 0.0015
same,peptide microarray binding signal,"[2]; peptide modifications: H3R8me2a H3K9me3, binder concentration: 10 nM",0.0164 ± 0.0009
same,peptide microarray binding signal,"[2]; peptide modifications: H3R8me2a H3K9me3, binder concentration: 100 nM",0.019 ± 0.0012
same,peptide microarray binding signal,[3]; [17],0.0361 ± 0.011
same,peptide microarray binding signal,[3]; [18],0.0283 ± 0.011
same,peptide microarray binding signal,[4]; [17],0.208 ± 0.075
same,peptide microarray binding signal,[4]; [18],0.208 ± 0.025
QTARKSTGGKAPR [H3 5-17 Q T A Rme2a K Sph T G G K A P R],peptide microarray binding signal,"[1]; peptide modifications: H3R8me2a H3S10ph, binder concentration: 50 nM",0.00837 ± 0.0001
same,peptide microarray binding signal,"[1]; peptide modifications: H3R8me2a H3S10ph, binder concentration: 500 nM",0.0191 ± 0.0021
same,peptide microarray binding signal,"[2]; peptide modifications: H3R8me2a H3S10ph, binder concentration: 10 nM",0.0259 ± 0.0014
same,peptide microarray binding signal,"[2]; peptide modifications: H3R8me2a H3S10ph, binder concentration: 100 nM",0.0521 ± 0.0085
same,peptide microarray binding signal,[3]; [19],0.00508 ± 0.00076
same,peptide microarray binding signal,[3]; [20],0.00525 ± 0.00042
same,peptide microarray binding signal,[4]; [19],0.00298 ± 0.00042
same,peptide microarray binding signal,[4]; [20],0.00288 ± 4.3e-05
QTARKSTGGKAPR [H3 5-17 Q T A Rme2a K S Tph G G K A P R],peptide microarray binding signal,"[1]; peptide modifications: H3R8me2a H3T11ph, binder concentration: 50 nM",0.00567 ± 0.00028
same,peptide microarray binding signal,"[1]; peptide modifications: H3R8me2a H3T11ph, binder concentration: 500 nM",0.008 ± 0.00083
same,peptide microarray binding signal,"[2]; peptide modifications: H3R8me2a H3T11ph, binder concentration: 10 nM",0.0111 ± 0.00069
same,peptide microarray binding signal,"[2]; peptide modifications: H3R8me2a H3T11ph, binder concentration: 100 nM",0.0171 ± 0.0015
same,peptide microarray binding signal,[3]; [21],0.00181 ± 0.00016
same,peptide microarray binding signal,[3]; [22],0.00257 ± 6e-05
same,peptide microarray binding signal,[4]; [21],0.0287 ± 0.023
same,peptide microarray binding signal,[4]; [22],0.00409 ± 0.0015
QTARKSTGGKAPR [H3 5-17 Q T A Rme2a K S T G G K A P R],peptide microarray binding signal,"[1]; peptide modifications: H3R8me2a, binder concentration: 50 nM",0.00386 ± 0.00017
same,peptide microarray binding signal,"[1]; peptide modifications: H3R8me2a, binder concentration: 500 nM",0.00367 ± 0.00047
same,peptide microarray binding signal,"[2]; peptide modifications: H3R8me2a, binder concentration: 10 nM",0.00346
same,peptide microarray binding signal,"[2]; peptide modifications: H3R8me2a, binder concentration: 100 nM",0.0034 ± 0.00021
same,peptide microarray binding signal,[3]; [23],0.0114 ± 0.0019
same,peptide microarray binding signal,[3]; [24],0.00793 ± 0.00067
same,peptide microarray binding signal,[4]; [23],0.00296 ± 0.00055
same,peptide microarray binding signal,[4]; [24],0.00565 ± 0.0013

# From the supplement of paper PMC4022240
